Shown are actives, neighbours in structure and some others; about 2.8% of the full set was active somewhere.
bovine MsrA act = activates bovine MsrA enzyme | activation, % at 10.6 µM | purified bovine MsrA, absorbance read-out | AID 602163 | 360,000 tested, 0.3% active; in the data active means activation above about 7.5%
SMARCA2 activ = SMARCA2 function activation, primary screen; MG213 cells, MMTV-luciferase reporter, dexamethasone, overnight; activation, % at 9.1 µM; 370,000 tested, 1% active; in the data active means activation above about 7.8%
KLK7 zymogen act = proKLK7 (human) activation, primary screen; P49862; purified proKLK7, EDANS-DABCYL substrate fluorescence; 100% is mature enzyme control, 0% vehicle; activation, % at 7 µM; 370,000 tested, 0.9% active; AID 652039;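 active means activation above the mean of all tested compounds plus 3 SD, computed per campaign excluding outliers beyond control limits, cut at about 13% in these data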
Target sequence (P49862 whole entry, looked up): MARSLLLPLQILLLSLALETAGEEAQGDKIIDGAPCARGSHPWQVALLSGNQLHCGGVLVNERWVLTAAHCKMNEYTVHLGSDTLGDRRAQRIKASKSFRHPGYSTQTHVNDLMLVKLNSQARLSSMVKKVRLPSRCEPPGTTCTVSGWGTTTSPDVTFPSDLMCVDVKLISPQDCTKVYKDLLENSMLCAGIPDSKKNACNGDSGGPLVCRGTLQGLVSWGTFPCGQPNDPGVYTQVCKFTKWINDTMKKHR
MsrA inhibitor = inhibitors of bovine MsrA; purified bovine MsrA, absorbance read-out; inhibition, % at 15.5 µM; 360,000 tested, 0.75% active; AID 651718; in the data active means inhibition above about 4.5%
SMARCA2 conf = SMARCA2 activation, confirmation screen; MG213 cells, MMTV-luciferase with dexamethasone, luminescence, overnight; MG213 cells expressing E1A, Rb sequestered; DMSO wells 0%, reference activator 100%; activation, % at 9.1 µM; shares compounds with SMARCA2 activ; AID 652260; 3,500 tested, 30% active;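 active means activation above its plate's cutoff, the mean activation of tested wells plus 3 SD, cut at about 7.9% in these data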
VP16 Luc act = GAL4-VP16 reporter activation counter-screen; activation, % at 9.1 µM; AID 686939; shares compounds with SMARCA2 activ; 3,500 tested, 41% active; HEK293 GAL4-VP16 pG5luc reporter, luciferase luminescence; scaled: DMSO wells 0%, SAHA wells 100%;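 active means activation above the solvent-only control well mean plus 3 SD, averaged across control plates, cut at about 5.2% in these data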
Of the large screens only hits and unclear results are named; the others gave an inactive call (follow-up assays come after a bar, where shown).

O=C(NN=C1C2CC3CC1CC(Cl)(C3)C2)c1ccccn1	SMARCA2 activ 9.1 | SMARCA2 conf inactive | VP16 Luc act inactive
COc1ccccc1/C=C/c1ccc2cccc(O)c2n1	none
Cn1c(=O)cc(OCC(=O)N2CCN(c3ccccc3Cl)CC2)c2ccccc21	none (no result: bovine MsrA act, MsrA inhibitor)
CN(CCc1ccccc1)C(=O)c1ccc(NC(=O)Cc2ccc(NC(=O)C3CCCN(C(=O)CCc4ccccc4)C3)cc2)cc1 (stereo not given)	none
COc1ccc(-c2csc(N(C)C(=O)c3ccco3)n2)cc1	SMARCA2 activ 8.0 | SMARCA2 conf inactive | VP16 Luc act 7.9
Cc1cccc(NC(=O)c2ccc(NCC3CCCO3)c([N+](=O)[O-])c2)c1 (stereo not given)	SMARCA2 activ 8.1 | SMARCA2 conf inactive | VP16 Luc act inactive
Nc1nc2cc(S(=O)(=O)NC3=NCCCCC3)ccc2s1	SMARCA2 activ 9.8 | SMARCA2 conf inactive | VP16 Luc act inactive
CCOc1cc(/C=C\c2nc(O)c([N+](=O)[O-])c(=O)[nH]2)ccc1OC(C)C	none
CCOC(=O)c1c(CN(C)C)n(C)c2c(O)c(N=NC(N)=O)c3ccc(Br)cc3c12	SMARCA2 activ 9.1 | SMARCA2 conf inactive | VP16 Luc act 6.3
COC(=O)N/N=C/c1cc(OC)c(O)c([N+](=O)[O-])c1	none
CCN(CC)C(=O)[C@H]1CC(CC(=O)NCCC2=CCCCC2)C(=O)N2CCc3c([nH]c4ccc(OC)cc34)[C@]12C (stereo not given in full)	none
O=C(COC(=O)/C=C/c1ccc(F)cc1)Nc1ccc(Cl)cn1	none
O=C1c2cccc(NCCCNCCO)c2C(=O)c2cccc(NCCCNCCO)c21	SMARCA2 activ 28 | SMARCA2 conf inactive | VP16 Luc act inactive
COc1cccc(CNC(=O)c2ccc(S(=O)(=O)N3CCCCC3)cc2)c1	none
Cc1ccc(Cn2cc(CN3[C@H](Cc4ccccc4)COc4cc(Br)ccc4S3(=O)=O)nn2)cc1	none (no result: bovine MsrA act, MsrA inhibitor)
C=CCn1c(O)c(N=NC(=S)Nc2cccc(OC)c2)c2ccccc21	SMARCA2 activ 10 | SMARCA2 conf inactive | VP16 Luc act inactive
Oc1ccc(-c2cnc(-c3ccc(O)cc3)nc2)cc1	SMARCA2 activ 13.5 | SMARCA2 conf 12.3 | VP16 Luc act 11.1
CNC(=O)c1ccsc1NC(=O)c1sc2ccccc2c1Cl	SMARCA2 activ 11.1 | SMARCA2 conf 12.3 | VP16 Luc act 7.5
COc1ccc(Cl)cc1NC(=O)CSc1nnc(C)c(=O)n1N	SMARCA2 activ 8.3 | SMARCA2 conf inactive | VP16 Luc act inactive
O=C(Nc1ccc(N2CCCCCC2)cc1)c1ccccc1Cl	SMARCA2 activ 8.0 | SMARCA2 conf inactive | VP16 Luc act 8.0
CCC(=O)Nc1cccc(NC(=S)NC(=O)c2ccccc2Cl)c1	none
C=C(C)CSc1nnc(-c2cc(-c3ccc(OC)cc3)n[nH]2)n1N	none (no result: bovine MsrA act, MsrA inhibitor)
CCN(CCC(=O)Nc1cc([N+](=O)[O-])ccc1OC)Cc1ccccc1	SMARCA2 activ 9.7 | SMARCA2 conf inactive | VP16 Luc act inactive
COc1cc(C=O)ccc1OCc1ccccc1Br	SMARCA2 activ 15 | SMARCA2 conf inactive | VP16 Luc act 8.0
Fc1ccc(OCc2nc3ccccc3s2)cc1	SMARCA2 activ 9.1 | SMARCA2 conf inactive | VP16 Luc act 12
O=C(CNCc1ccccc1Cl)Nc1ccc2c(c1)OCCO2	SMARCA2 activ 13.3 | SMARCA2 conf 12.7 | VP16 Luc act 6.9
CCN(CC(=O)Nc1ccccc1C(F)(F)F)C(=O)c1ccccc1Cc1ccccc1	none
O=C(CNC(=O)c1cccs1)OCC(=O)c1ccc(Cl)cc1	none
CCOc1ccc(NC(=O)c2nn(C)cc2Br)cc1	none
O=C(Nc1cccs1)OC1CC2CC1[C@H]1CCCCN1C2 (stereo not given in full)	none (no result: bovine MsrA act, MsrA inhibitor)
Fc1ccc2cc(C3=CCCCC3)ncc2c1	none (no result: bovine MsrA act)
COCCCNC(=O)C[C@H]1C(=O)N(Cc2ccc(OC)cc2)C2=CCCCC[C@@]21C(=O)OC	none (no result: bovine MsrA act, MsrA inhibitor)
COc1ccc(C2=NN(C(=O)c3ccccc3)C(c3ccc(OC)c(OC)c3)C2)cc1OC (stereo not given)	none
Cc1ccnc(N(C(=O)c2cccs2)C(=O)c2cccs2)c1	SMARCA2 activ 11 | SMARCA2 conf 8.3 | VP16 Luc act 6.8
Cc1ccc(NC(=O)N2CCCCCC2)c(C)c1	SMARCA2 activ 9.6 | SMARCA2 conf inactive | VP16 Luc act inactive
COC(=O)Nc1nnc(-c2ccc(OC)cc2)s1	SMARCA2 activ 8.1 | SMARCA2 conf inactive | VP16 Luc act 5.2
CCn1c(C)nc2cc(C(N)=O)ccc21	none
CCOC(=O)N1Cc2cc3ccccc3nc2C1	SMARCA2 activ 8.9 | SMARCA2 conf inactive | VP16 Luc act 10
CCN(C(=O)COC(=O)c1ccc(Sc2ncn[nH]2)c([N+](=O)[O-])c1)c1ccccc1	none (no result: bovine MsrA act, MsrA inhibitor)
CC(=O)c1cnc2nc(SCc3ccccc3)nn2c1C	SMARCA2 activ 11 | SMARCA2 conf inactive | VP16 Luc act 10
CCOC(=O)c1sc(=NC(=O)c2cccs2)n(C)c1C	SMARCA2 activ 11.9 | SMARCA2 conf inactive | VP16 Luc act 13.7
CCOC(=O)c1sc(N/N=C/c2ccccc2)nc1C	SMARCA2 activ 8.7 | SMARCA2 conf 21 | VP16 Luc act 13
Cc1ccc(C(c2cc(Cl)c3cccnc3c2O)N2CCN(C)CC2)cc1 (stereo not given)	none (no result: SMARCA2 activ, KLK7 zymogen act, MsrA inhibitor)
COc1cc(C(=O)NCCOc2cccc3cccnc23)cc(OC)c1OC	SMARCA2 activ 10.8 | SMARCA2 conf inactive | VP16 Luc act inactive
COC(=O)C1=C(C)N(Cc2ccccc2C(F)(F)F)C(=NCC2CC2)NC1c1ccc(F)cc1 (stereo not given)	none (no result: bovine MsrA act)
CCOc1ccc(C(=O)c2ccc(OCC)c(N)c2)cc1N	SMARCA2 activ 8.6 | SMARCA2 conf inactive | VP16 Luc act 6.5
Cc1ccc(C)c(N2CC(C(=O)Nc3nccs3)CC2=O)c1 (stereo not given)	none
COC(=O)c1cccc(Oc2cccc(C(F)(F)F)c2)n1	SMARCA2 activ 11 | SMARCA2 conf inactive | VP16 Luc act inactive
O=C(OCC1CC(c2ccccc2Cl)=NO1)c1ccc(Br)cc1 (stereo not given)	SMARCA2 activ 11 | SMARCA2 conf inactive | VP16 Luc act inactive
CCOC(=O)[C@]12CCCCC/C=C\1N(Cc1ccc(OC)cc1)C(=O)[C@H]2CC(=O)N1CCC(c2ccccc2)CC1	none (no result: bovine MsrA act, MsrA inhibitor)
CCOc1ccc(C(=O)NCC(C)CN(C)C)cc1OCC (stereo not given)	SMARCA2 activ 9.4 | SMARCA2 conf inactive | VP16 Luc act inactive
COC(=O)[C@]12C[C@H](CC(=O)NCc3ccccc3)C(=O)N(Cc3ccc4c(c3)OCO4)C1=C[C@H](COCc1ccccc1)O[C@@H]2C	none (no result: bovine MsrA act)
O=C1Cc2c([nH]c3ccc(Br)cc23)-c2ccccc2N1	SMARCA2 activ 9.2 | SMARCA2 conf 19 | VP16 Luc act inactive
COc1ccc(C2CC(c3ccc(OC)c(OC)c3)=NN2C(=O)c2ccccc2)cc1 (stereo not given)	SMARCA2 activ 13.3 | SMARCA2 conf 12.5 | VP16 Luc act inactive
C[C@H](CO)N1C[C@H](C)[C@@H](CN(C)C(=O)Nc2ccc(C(F)(F)F)cc2)Oc2ccc(NS(=O)(=O)c3cn(C)cn3)cc2C1=O	none
CCN(CC)CCCNc1cc2n(c(=O)n1)CCc1cc(OC)c(OC)cc1-2	none
CN(C)c1ccc(/C=N/NC(=O)c2ccccn2)cc1	SMARCA2 activ 8.0 | SMARCA2 conf inactive | VP16 Luc act 7.5

High-throughput results as filed in PubChem.
